Compounds without any hit were thinned out: in the full panel of roughly 83,000, 20% have a hit.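 For each line, cells grew in 96-well plates with the test compound present at a single concentration for 48 hours.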 Unmarked numbers belong to inactive results. Calls of active or inactive are those of the source. The calls were made as follows: active = growth percent below 10; inactive = the rest.

Here are results for 15 molecules from PubChem BioAssay (NCI).

Among the test systems are T-47D breast; BT-549 breast; MDA-MB-435 melanoma; SW-620 colon; MCF7 breast; HCT-116 colon; HCC-2998 colon; KM12 colon; MDA-MB-468 breast.
Common to all, as to assay: NCI-60 one-dose screen, 48 h (100 = growth as untreated, 0 = no growth, -100 = all killed)
What all share (conditions): 10 µM unless noted

Turning to `CS(=O)(=O)Nc1cncc(-c2ccc3ncnc(NCc4ccccc4)c3c2)c1`, the growth in the assay on T-47D breast is 3.96% (active); with BT-549 breast, 2.92% (active); with MDA-MB-435 melanoma it was 55.1%; in the assay with SW-620 colon it was 38.9%; with MCF7 breast it was 9.82% (active); in the assay with HCT-116 colon, 19.1%. In addition, the values for the growth with HCC-2998 colon, with KM12 colon and in the assay on MDA-MB-468 breast were 45.9%, 65.5% and -34% (active), respectively.

In the case of `COc1ccc2[nH]c(O)c(N=Nc3nc(-c4ccccc4)cs3)c2c1`, the growth in the assay on T-47D breast is 0.04% (active); in the assay with BT-549 breast it was 50.2%; with MDA-MB-435 melanoma, 39.7%; in the assay with SW-620 colon, 37.4%; in the assay on MCF7 breast it was 11.6%; with HCT-116 colon, 1.24% (active). Further, the growth in the assay on HCC-2998 colon was 58.6%; with KM12 colon, 46.7%; in the assay with MDA-MB-468 breast it was -20.7% (active).

With `Cc1[nH]nc2ccc3nc(-c4cnn(CCO)c4)c4c(c3c12)CCCC4`, the growth in the assay with T-47D breast is 34.5%; in the assay with BT-549 breast, 46.3%; with MDA-MB-435 melanoma, 18.7%; with SW-620 colon it was 29%; in the assay on MCF7 breast, 52.6%; with HCT-116 colon, 33.8%. Also, the values for the growth with HCC-2998 colon, in the assay with KM12 colon and in the assay with MDA-MB-468 breast were 45.6%, 18.8% and -0.783% (active), respectively.

For `COc1ccc(-c2cc(-c3cc(C(C)C)c(O)cc3C)nn2-c2ccc(S(N)(=O)=O)cc2)cc1`, the growth is 12.7% with T-47D breast; -3.73% (active) with BT-549 breast; -58.2% (active) in the assay on MDA-MB-435 melanoma; 28.2% in the assay on SW-620 colon; 11% with MCF7 breast; 27.4% with HCT-116 colon. Moreover, the growth with HCC-2998 colon was 45.9%; in the assay on KM12 colon, 2.28% (active); in the assay on MDA-MB-468 breast, -15.9% (active).

Turning to `CC1=NN(C2=NC(=O)C(CC(=O)Nc3ccccc3C(F)(F)F)S2)C(c2ccc(N(C)C)cc2)C1` (stereo not given), the growth is 48% in the assay with T-47D breast; 52.7% in the assay on BT-549 breast; -26.5% (active) with MDA-MB-435 melanoma; 60.5% with SW-620 colon; 23.4% with MCF7 breast; 30.1% in the assay on HCT-116 colon. Besides, the values for the growth with HCC-2998 colon, in the assay on KM12 colon and in the assay with MDA-MB-468 breast were 66.2%, 39% and 3.34% (active), respectively.

With `CCOC(=O)c1ccc(NC(=S)NC(=O)c2cccc(NC(=O)c3ccc(C)cc3)c2)cc1`, the growth was 67.9% with T-47D breast; 63.3% in the assay on BT-549 breast; 86.1% in the assay with MDA-MB-435 melanoma; 68.2% with SW-620 colon; 64.2% in the assay on MCF7 breast; 49.1% in the assay with HCT-116 colon. For the same molecule, the figures for the growth with HCC-2998 colon, in the assay on KM12 colon and in the assay with MDA-MB-468 breast were 98.4%, 97.5% and 94.1%, respectively.

`Clc1ccc(-c2nc3c4c(-c5ccccc5)c(-c5ccccc5)n(Cc5ccccc5)c4ncn3n2)cc1`: the growth in the assay with T-47D breast was 7.51% (active); in the assay on BT-549 breast it was -28.4% (active); in the assay on MDA-MB-435 melanoma it was 5.5% (active); in the assay with SW-620 colon it was 12%; with MCF7 breast, -2.7% (active); in the assay on HCT-116 colon it was 3.25% (active). The values for the growth in the assay on HCC-2998 colon, in the assay with KM12 colon and in the assay on MDA-MB-468 breast were 22.1%, 9.06% (active) and -40.4% (active), respectively.

Regarding `CCOc1ccccc1[C@H]1C(C(=O)c2ccc(Cl)cc2)C2(N[C@@H]1c1ccccc1)C(=O)Nc1ccccc12` (stereo not given in full), the growth in the assay on T-47D breast is 10%; in the assay with BT-549 breast it was -35% (active); in the assay on MDA-MB-435 melanoma, -28.3% (active); in the assay with SW-620 colon, 21%; in the assay with MCF7 breast, -9.52% (active); with HCT-116 colon, 3.88% (active). Further, the figures for the growth with HCC-2998 colon, with KM12 colon and with MDA-MB-468 breast were 6.07% (active), 12.4% and -31.1% (active), respectively.

On to `Cc1nn(-c2ccccc2)c2ncn(CC(=O)N/N=C/c3ccccc3O)c(=O)c12`, for which the growth in the assay with T-47D breast was 22.9%; in the assay with BT-549 breast it was 56.5%; with MDA-MB-435 melanoma, 64.1%; in the assay on SW-620 colon, 43.5%; with MCF7 breast, 16.3%; in the assay with HCT-116 colon, 18.5%. The figures for the growth with HCC-2998 colon, with KM12 colon and in the assay on MDA-MB-468 breast were 36.2%, 25.8% and 10.9%, respectively.

Turning to `O=C(N/N=C/c1ccoc1)c1[nH]c2ccc(Br)cc2c1-c1ccccc1`, the growth was -74.7% (active) with T-47D breast; -90.3% (active) in the assay on BT-549 breast; -96% (active) in the assay on MDA-MB-435 melanoma; -83.6% (active) in the assay on SW-620 colon; -70.3% (active) in the assay on MCF7 breast; -75.8% (active) in the assay on HCT-116 colon. The growth was -100% (active) in the assay on HCC-2998 colon, -25.4% (active) in the assay on KM12 colon and -88.5% (active) in the assay with MDA-MB-468 breast.

For the molecule `C[C@@H](Nc1c(C#N)cnc2ccc(-c3cnc4[nH]ncc4c3)cc12)c1ccccc1`, the growth was 10.9% with T-47D breast; -21.7% (active) in the assay with BT-549 breast; 22.4% in the assay with MDA-MB-435 melanoma; 40.2% with SW-620 colon; -27.9% (active) with MCF7 breast; 20.2% in the assay on HCT-116 colon. Also, the growth with HCC-2998 colon was 33.3%; with KM12 colon, 30%; in the assay on MDA-MB-468 breast, -70.1% (active).

Turning to `CN1C(=O)C2(C(C#N)=C(c3ccc(Cl)cc3)Nc3c2c(-c2ccccc2)nn3-c2ccccc2)c2ccccc21` (stereo not given), the growth is 84.6% in the assay with T-47D breast; 93.8% in the assay on BT-549 breast; 97.1% in the assay on MDA-MB-435 melanoma; 106% in the assay on SW-620 colon; 73.8% with MCF7 breast; 73.8% in the assay on HCT-116 colon. For the same molecule, the growth was 87% in the assay on HCC-2998 colon, 94.9% in the assay with KM12 colon and 95.4% in the assay on MDA-MB-468 breast.

Consider `O=C(NNC(=S)NC(=O)c1ccccc1)c1ccc(OCc2nc3ccc(Cl)cc3[nH]2)cc1`, for which the growth in the assay with T-47D breast is 10.2%; in the assay with BT-549 breast it was -51.8% (active); in the assay on MDA-MB-435 melanoma, -51.2% (active); in the assay with SW-620 colon it was 19.8%; with MCF7 breast, 3.67% (active); in the assay with HCT-116 colon, -34.6% (active). In addition, the growth with HCC-2998 colon is -80.3% (active); with KM12 colon, -3.11% (active); in the assay on MDA-MB-468 breast it was -41% (active).

As to `COc1ccc(C(=O)/C=C/c2ccc3c(c2)OCCO3)cc1S(N)(=O)=O`, the growth is 53% in the assay on T-47D breast; 65.4% in the assay with BT-549 breast; 87.8% with MDA-MB-435 melanoma; 32.3% in the assay on SW-620 colon; 23.2% in the assay on MCF7 breast; 42.9% with HCT-116 colon. Further, the growth in the assay on HCC-2998 colon was 99.1%; with KM12 colon, 85.8%; with MDA-MB-468 breast it was 80.7%.

In the case of `Cn1cc(-c2cc(N)n3nc(-c4c[nH]c5ccccc45)cc3n2)c2cc(Br)ccc21`, the growth was -82.7% (active) with T-47D breast; -58% (active) in the assay with BT-549 breast; -79% (active) with MDA-MB-435 melanoma; -84.3% (active) with SW-620 colon; -73.9% (active) in the assay on MCF7 breast; -77.7% (active) with HCT-116 colon. In addition, the figures for the growth in the assay with HCC-2998 colon, with KM12 colon and in the assay on MDA-MB-468 breast were -77% (active), -79.3% (active) and -80.8% (active), respectively.
